# Data: ChEMBL document CHEMBL1961873, “Compounds: GSK PKIS; Assays: Nanosyn kinase panel” (2012)
# Molecular target: Mast/stem cell growth factor receptor Kit (Homo sapiens) (UniProt P10721)
# Conditions: at 0.1 µM
# 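Also: values are mean inhibition of KIT, from the GSK PKIS dataset.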
# Sequence of Mast/stem cell growth factor receptor Kit (Homo sapiens) (P10721 whole entry): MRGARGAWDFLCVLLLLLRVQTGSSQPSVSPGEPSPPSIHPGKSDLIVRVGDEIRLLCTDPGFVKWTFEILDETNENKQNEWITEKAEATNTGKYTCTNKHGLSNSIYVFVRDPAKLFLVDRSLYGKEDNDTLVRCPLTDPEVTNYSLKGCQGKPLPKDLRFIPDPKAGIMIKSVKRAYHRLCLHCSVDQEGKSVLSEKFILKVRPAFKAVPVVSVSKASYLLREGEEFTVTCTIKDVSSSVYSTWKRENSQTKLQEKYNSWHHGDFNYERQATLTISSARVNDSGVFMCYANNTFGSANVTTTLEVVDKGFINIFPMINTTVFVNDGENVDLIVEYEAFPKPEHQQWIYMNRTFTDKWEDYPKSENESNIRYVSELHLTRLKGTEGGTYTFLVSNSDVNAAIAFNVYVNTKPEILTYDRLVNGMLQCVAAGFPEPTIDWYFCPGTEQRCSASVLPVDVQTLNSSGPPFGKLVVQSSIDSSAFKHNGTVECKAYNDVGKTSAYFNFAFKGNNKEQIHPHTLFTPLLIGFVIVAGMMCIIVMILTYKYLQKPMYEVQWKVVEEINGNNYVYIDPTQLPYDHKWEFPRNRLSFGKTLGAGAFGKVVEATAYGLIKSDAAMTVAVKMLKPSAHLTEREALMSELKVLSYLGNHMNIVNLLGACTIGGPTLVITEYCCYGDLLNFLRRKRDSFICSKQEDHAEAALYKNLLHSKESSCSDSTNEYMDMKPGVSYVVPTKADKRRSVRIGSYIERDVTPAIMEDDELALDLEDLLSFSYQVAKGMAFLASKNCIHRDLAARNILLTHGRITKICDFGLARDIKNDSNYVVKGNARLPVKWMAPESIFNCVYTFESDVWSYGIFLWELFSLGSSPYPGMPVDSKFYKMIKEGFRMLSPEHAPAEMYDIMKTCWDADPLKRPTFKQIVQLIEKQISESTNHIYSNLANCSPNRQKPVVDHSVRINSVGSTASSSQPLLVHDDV
row,Structure (SMILES),inhibition [%]
1,Cc1nc(-c2ccccc2)n2nc(NCCCN3CCOCC3)ncc12,3.52
2,COc1cc(/C=N/Nc2ncnc3c2cnn3C(C)C)ccc1O,8.94
3,COc1cccc(-n2nc(C)c3c(N/N=C(\C)c4ccncc4)ncnc32)c1,1.56
4,Cc1ccc2c(-c3ccnc(Nc4ccc5c(c4)OCCO5)n3)c(-c3ccc(C(F)(F)F)cc3)nn2n1,-0.52
5,COc1cc2ncnc(Nc3ccc4c(cnn4Cc4ccccc4)c3)c2cc1OC,2.37
6,Cc1ccc2c(-c3ccnc(Nc4cccc(C(F)(F)F)c4)n3)c(-c3ccccc3)nn2n1,9.72
7,Cc1cc(O)cc(C)c1/C=C/c1cncc(C(=O)N(C)C)c1,4.12
8,Nc1ccc(C#Cc2cncnc2Nc2ccc(OCc3cccc(F)c3)c(Cl)c2)cc1,5.48
9,Nc1nccc(-c2c(-c3ccc(F)cc3)ncn2CCCN2CCOCC2)n1,3.2
10,N#Cc1cccc(Nc2nccc(-c3cnn4ncccc34)n2)c1,78.3
11,NC(=O)c1sc(-n2cnc3ccccc32)cc1OCc1ccccc1Br,5.61
12,CCS(=O)(=O)c1ccc(OC)c(Nc2nccc(N(C)c3ccc4c(C)n[nH]c4c3)n2)c1,44.2
13,O=C(Nc1ccc(Oc2ccc3[nH]c(NC(=O)c4ccco4)nc3c2)cc1)Nc1cc(C(F)(F)F)ccc1F,30.5
14,COC(=O)c1ccc2c(c1)C(=Cc1cc(Br)c(O)c(Br)c1)C(=O)N2,3.84
15,CCOc1nccc2c1nc(-c1nonc1N)n2CC,3.38
16,COC(=O)Nc1nc2cc(Oc3ccc(NC(=O)Nc4cccc(Br)c4)cc3)ccc2[nH]1,84.5
17,CCn1c(-c2nonc2N)nc2c(C#CC(C)(C)O)nc(OCCNC)cc21,4.99
18,NS(=O)(=O)c1cccc(-c2cc3ccncc3cc2OCc2ccccc2)c1,6.67
19,NS(=O)(=O)c1ccc(N/N=C2\C(=O)Nc3ccc(Cl)cc32)cc1,41.3
